The values below come from PubChem BioAssay (Tox21).

Records with an inconclusive call do not appear. Unmarked numbers belong to inactive results. The call rests on the fitted dose curve.
On the % scale 0 is the no-effect control and ±100 the full control effect.

In this assay the target is D(2) dopamine receptor (Homo sapiens) (UniProt P14416). The experiment in a line: Dopamine D2 receptor (DRD2) small molecule agonists, cell-based qHTS assay (AID 1963594). Further: nearly all actives have a fitted effect of over 35% in size. The note with it: HEK293-DRD2 cAMP HTRF, agonist mode, 30 min; series mostly up to 92.4 µM; activation: at the top concentration. An excerpt: National Center for Advancing Translational Sciences [NCATS]
D(2) dopamine receptor (Homo sapiens), sequence (P14416 whole entry, looked up): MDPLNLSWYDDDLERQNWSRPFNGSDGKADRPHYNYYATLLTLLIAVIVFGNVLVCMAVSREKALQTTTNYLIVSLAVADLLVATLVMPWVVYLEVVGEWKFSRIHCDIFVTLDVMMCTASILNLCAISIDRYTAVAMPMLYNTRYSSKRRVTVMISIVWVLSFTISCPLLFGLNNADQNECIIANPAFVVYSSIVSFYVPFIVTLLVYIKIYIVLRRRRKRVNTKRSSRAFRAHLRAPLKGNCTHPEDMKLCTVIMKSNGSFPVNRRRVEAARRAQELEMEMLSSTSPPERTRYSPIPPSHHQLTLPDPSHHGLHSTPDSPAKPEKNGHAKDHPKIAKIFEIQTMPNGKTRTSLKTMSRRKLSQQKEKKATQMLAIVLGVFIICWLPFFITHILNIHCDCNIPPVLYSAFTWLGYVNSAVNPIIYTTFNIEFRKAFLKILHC
Division of Preclinical Innovation [DPI]
U.S. Environmental Protection Agency [EPA]
National Institutes of Environmental Health Sciences [NIEHS]
National Toxicology Program [NTP]
U.S. Food and Drug Administration [FDA]
DRD2 is the D2 subtype of the dopamine receptor, which is coupled to Gi subtype of G protein-coupled receptor. This G protein-coupled receptor inhibits adenylyl cyclase activity. The DRD2-HEK293 cell line stably expressing D2 dopamine receptor can be used for screening agonists and antagonists of interactions between D2 and its ligands. The Hek293-DRD2 cAMP assay is based on HTRF technology. It measures changes of cAMP accumulation in response to Gi coupled GPCR activation or inhibition.
Tox21 Assay Protocol Summary:
DRD2-Hek293 cells were dispensed at 600 cells/3uL/well in 1536-well white plates using a Multidrop Dispenser. After the assay plates were incubated at a 37 C/5% CO2 incubator for 24 h, 1 uL of Ro20-1724 at final concentration of 0.1 mM was transferred to the assay plate by a Flying Reagent Dispenser. Following Ro20-1724 addition, 23 nL of compound dissolved in DMSO, positive controls or DMSO only was added to the assay plates via Wako pintool station. The assay plates were incubated at room temperature for 10 min. Next, 1 uL of NKH477 at 200nM was added into the plates. After the assay plates were incubated at room temperature for an additional 30 min, 2.5 ul/well of cAMP-d2 and 2.5 ul/well of anti-cAMP-cryptate were added respectively into the assay plates using a Flying Reagent Dispenser. The plates were incubated at room temperature for 1 h. The fluorescence intensity in the plates was measured at 340 nm excitation and 665 & 620 nm emission by an Envision plate reader.
On the technique in general: Quantitative high-throughput screening tests each substance at several concentrations.
On to `Cc1ccc(Br)cc1`, for which the “activation” value is -1.41%.

As to `CCOC(=O)c1ccc(C#Cc2ccc3c(c2)C(C)(C)CCS3)nc1`, the “activation” value is 8.01% [at 42.5 µM].

On to `CCCCCCCCCCCCCCCC(=O)OC/C=C(C)/C=C/C=C(C)/C=C/C1=C(C)CCCC1(C)C`, for which the “activation” value is 2.96%.

In the case of `CCc1nn(CCCN2CCN(c3cccc(Cl)c3)CC2)c(=O)n1CCOc1ccccc1`, the “activation” value is -22.4% [at 42.5 µM].

On to `O=C(c1ccc(F)cc1)C1CCN(CCn2c(=S)[nH]c3ccccc3c2=O)CC1`, for which the “activation” value is -0.395% [at 42.5 µM].

Take `CN(C/C=C/c1ccccc1)Cc1cccc2ccccc12`: the “activation” value was -16.7% [at 42.5 µM].

On to `Cc1c(N)c(=O)n(-c2ccccc2)n1C`, for which the “activation” value was 0.906% [at 42.5 µM].

As for `O=C(O)C1(C(=O)Nc2ccc(Cl)cc2Cl)CC1`, the “activation” value is 4.46%.

With `CCC[Si](OC)(OC)OC`, the “activation” value was -8.17%.

For the compound `CCCCCCCCS(=O)(=O)O`, the “activation” value is 0.0868%.

For `CCCCC(CC)CNC(=O)CC(C)OC(=O)CCC(=O)O` (stereo not given), the “activation” value was -15.7% [at 42.5 µM].

As for `CCOC(=O)C1=NN(c2ccccc2)C(=O)C1`, the “activation” value is 3.37%.

As to `CCOc1ccc2nc(S(N)(=O)=O)sc2c1`, the “activation” value was 7.52% [at 42.5 µM].

For the compound `CCCCCC`, the “activation” value is 0.332%.

With `COc1ccc(COC=O)cc1`, the “activation” value was 3.13%.

Consider `COC(=O)CC(C)CCC=C(C)C` (stereo not given), for which the “activation” value is 3.24%.

On to `C[C@@H](O)C(=O)O`, for which the “activation” value is -0.57%.

For `CCCC(=O)OC/C=C(\C)CCC=C(C)C`, the “activation” value was 1.66%.

As for `CCC(CC)CO`, the “activation” value is -0.504%.

`CC(=O)SCc1ccco1`: the “activation” value is 2.63%.

`Cc1cc2c(C(C)C)c(O)c(O)c(C=O)c2c(O)c1-c1c(C)cc2c(C(C)C)c(O)c(O)c(C=O)c2c1O`: the “activation” value is -9.19% [at 42.5 µM].

Turning to `CC(C)(C)NC(=O)[C@@H]1C[C@@H]2CCCC[C@@H]2CN1C[C@@H](O)[C@H](Cc1ccccc1)NC(=O)[C@H](CC(N)=O)NC(=O)c1ccc2ccccc2n1`, the “activation” value is -0.988%.

Turning to `Cc1ccccc1Br`, the “activation” value is -1.27%.

`Nc1ccc(O)c(N)c1`: the “activation” value is 8.76%.

`Nc1ccc([N+](=O)[O-])c(N)c1`: the “activation” value is -2.52%.

Regarding `CCCCNc1ccc(C(=O)OCCOCCOCCOCCOCCOCCOCCOCCOCCOC)cc1`, the “activation” value is 0.825% [at 42.5 µM].

`Cc1ccccc1C(=O)Nc1ccc(C(=O)N2CCCC(O)c3cc(Cl)ccc32)c(C)c1` (stereo not given): the “activation” value is 24.9% [at 42.5 µM].

Turning to `[O-][N+](=Nc1ccccc1)c1ccccc1`, the “activation” value was -5.28%.

With `Cc1ncc([C@@H](CCCCCCc2ccc3c(n2)NCCC3)CC(=O)O)cn1`, the “activation” value is 41.9%.

For the compound `CCCCCCCCCCl`, the “activation” value is 1.84%.

On to `CCN(CC)c1ccc(N=Nc2ccccc2)cc1`, for which the “activation” value was -4.14%.

As to `c1ccc(B(c2ccccc2)c2ccccc2)cc1`, the “activation” value was 15.3%.

`O=[N+]([O-])C1(Br)COCOC1`: the “activation” value was -3%.

Consider `CCC(C)(CCC(C)C)C(=O)O` (stereo not given), for which the “activation” value was 2.26%.

`CCCCNCC`: the “activation” value is 0.144%.

As for `CC1=C(CC(=O)O)c2cc(F)ccc2/C1=C\c1ccc(S(C)(=O)=O)cc1`, the “activation” value was -9.69% [at 42.5 µM].

On to `CC1(C)C(=O)N(Cl)C(=O)N1Br`, for which the “activation” value was 1.5%.

For the compound `COc1cc2c(cc1OC)[C@@H]1CC(=O)[C@@H](CC(C)C)CN1CC2`, the “activation” value was 2.97% [at 42.5 µM].

Consider `COC(=O)C1=C(C)NC(COC(N)=O)=C(C(=O)OC(C)C)C1c1cccc(Cl)c1Cl` (stereo not given), for which the “activation” value is -1.57% [at 42.5 µM].

`Cc1cc(C)c(/C=C2\C(=O)Nc3ccccc32)[nH]1`: the “activation” value was 1.56% [at 42.5 µM].
